# Assays:
# Format in all cases: functional
# Plasmodium falciparum [1] = test: GSK_TCMDC: Inhibition of Plasmodium falciparum 3D7 in whole red blood cells, using parasite LDH activity as an index of growth. Test compounds present at 2uM
# Plasmodium falciparum [2] = test: GSK_TCMDC: Inhibition of Plasmodium falciparum Dd2 in whole red blood cells, using parasite LDH activity as an index of growth. Test compounds present at 2uM
# HepG2 = test: GSK_TCMDC: Percent inhibition of human HepG2 cell line. Test compounds present at 10uM.
SMILES,Inhibition (Plasmodium falciparum [1]),Inhibition (Plasmodium falciparum [2]),Inhibition (HepG2)
N#Cc1cccc(NC(=O)Nc2cccc(-c3ccc(-c4nc5cc(C(F)(F)F)ccc5[nH]4)cc3)c2)c1,100%,99%,54%
O=C(Cc1ccccc1)NC(c1ccco1)c1cc(Cl)c2cccnc2c1O (stereo unspecified),89%,93%,44%
O=C(Nc1ccccc1Cl)N(Cc1cc(Cl)cc(Cl)c1)CC(O)COc1ccc(Cl)c(F)c1 (stereo unspecified),93%,17%,0%
CCOc1cc(C(=O)NCc2ccc(Cl)c(Cl)c2)ccc1-c1nc2cc(Cl)ccc2[nH]1,97%,4%,10%
CN(CCCN(C)c1cc(NC(=O)c2cccc(F)c2)ccn1)Cc1cccc(O)c1.O=C(O)C(F)(F)F,92%,4%,0%
NCc1ccc(-c2cccc(CNC3CCN(Cc4ccccc4)CC3)c2)cc1.O=C(O)C(F)(F)F,100%,50%,24%
CN1CCN(c2cc(-c3ccncc3)nc(-c3cccnc3)n2)CC1,100%,98%,13%
O=C(Nc1nc2ccc(Cl)cc2s1)c1csnn1,96%,99%,15%
CC(C)(C)c1cc(C(=O)N2CCN(c3ncccc3C(F)(F)F)CC2)n(Cc2ccccc2)n1,100%,99%,0%
COc1ccc2cc(C(c3nnnn3CC3CCCO3)N3CCc4ccccc43)c(=O)[nH]c2c1 (stereo unspecified),94%,3%,0%
O=C(NC1CCCCC1)N(Cc1ccc(-c2cccc(CNCc3ccc4c(c3)OCO4)c2)cc1)C1CCN(Cc2ccccc2)CC1.O=C(O)C(F)(F)F,100%,72%,23%
CCNc1cc(C(=O)N[C@@H](Cc2ccccc2)[C@H](O)CNC2(C)CCCCC2)cc(N2CCCCS2(=O)=O)c1.Cl,100%,98%,13%
O=C(NC1CCN(c2ccnc3cc(Cl)ccc23)C1)c1ccc(C(F)(F)F)cc1.O=C(O)C(F)(F)F (stereo unspecified),100%,57%,37%
COc1ccc(CNC(=O)c2cnc3c(O)cccc3c2Nc2cccc(NC(=O)c3ccc(F)cc3)c2)cc1.O=C(O)C(F)(F)F,91%,65%,50%
CCc1ccccc1NC(=O)CN1CCN(c2ncnc3scc(-c4ccc(F)cc4)c23)CC1,83%,62%,6%
O=C(NCCN1CCC(NC(=O)c2ccc(-c3ccccn3)s2)CC1)c1cccc(C(F)(F)F)c1.O=C(O)C(F)(F)F,97%,24%,4%
O=C(Cc1cc(F)cc(F)c1)NC1CCN(c2ccnc3cc(Cl)ccc23)C1.O=C(O)C(F)(F)F (stereo unspecified),82%,100%,13%
Cc1ccc(-n2c(C)nc3c(Nc4ccc(-c5ccncc5)cc4)ncnc32)c(C)c1,99%,99%,38%
CCOc1ccc(NC(=O)c2ccc(CN3CCCN(Cc4cccc(O)c4)CC3)cc2)cc1.O=C(O)C(F)(F)F,85%,9%,44%
CCc1cn2c3c(cc(C(=O)N[C@@H](Cc4cccc(F)c4)[C@H](O)CNC4CCOCC4)cc13)N(C)S(=O)(=O)CC2.O=CO,97%,97%,0%
O=[N+]([O-])c1cc(/C=N/Nc2nc3ccccc3[nH]2)ccc1O,98%,14%,0%
CN(c1ccc(NC(=O)c2cccc(F)c2)cc1)C1CCCN(Cc2cccc(O)c2)C1.O=C(O)C(F)(F)F (stereo unspecified),85%,2%,13%
COc1ccc2nccc([C@@H](O)CN3CCC(NC(=O)C(c4cc5ccccc5o4)N4CCN(c5ccccc5)CC4)CC3)c2c1 (stereo partly specified),99%,99%,19%
COc1ccc2nccc([C@@H](O)CN3CCC(NCc4nc5c([N+](=O)[O-])cccc5[nH]4)CC3)c2c1.O=C(O)C(=O)O,100%,84%,13%
Cc1nc(C)c(CC(=O)Nc2ccc(-c3cccc(-c4nc5cccc(C)c5[nH]4)c3)cc2)s1,100%,38%,41%
CN1CCC(C(=O)Nc2cccc(-c3cccc(-c4nc5cc(F)ccc5[nH]4)c3)c2)CC1,100%,27%,32%
CN1CCCN(c2ccnc3cc4c(cc23)N(C(=O)c2ccc(Cl)cc2)CC4)CC1.Cl,100%,0%,0%

# Source: ChEMBL document CHEMBL1157539, “Thousands of chemical starting points for antimalarial lead identification” (Nature, 2010)
